# Measured values: PubChem BioAssay (Tox21)
# Results filed as inconclusive are left out. Entries that show only a call come without a potency. Activity calls are given as the source filed them. The call rests on the fitted dose curve; in most records, active means well fitted cell-killing curve with a large enough effect in the repeat runs; inconclusive means weak or mixed curves, or effect the other way; inactive means no such curve, though single readings can be large or run the other way.
# Experiment: qHTS assay for identifying genotoxic compounds that show differential cytotoxicity against isogenic chicken DT40 cell lines with known DNA damage response pathways - Rev3 mutant cell line (AID 743014); further: nearly all actives have a fitted effect of over 55% in size
# Conditions: chicken DT40 Rev3-/- viability, CellTiter-Glo, 40 h; series mostly up to 68.4 µM
# From the text: National Center for Advancing Translational Sciences [NCATS]
# NIH Chemical Genomics Center [NCGC]
# U.S. Environmental Protection Agency [EPA]
# National Institutes of Environmental Health Sciences [NIEHS]
# National Toxicology Program [NTP]
# U.S. Food and Drug Administration [FDA]
# DNA repair pathways play a critical role in cellular homeostasis by repairing DNA damage induced by endogenous processes and xenobiotics. Isogenic chicken DT40 cell lines deficient in different DNA repair pathways can be used to identify genotoxic compounds and aid in characterizing the nature of the DNA damage induced. Two DNA repair-deficient cell lines with disrupted genes, Rad54/Ku70 or Rev3, were used to screen the Tox21 10K compound library. Possible genotoxicity was based on the presence of a significant increase in cytotoxicity in one or more of the DNA repair-deficient cell lines compared to that observed in the parental DNA repair-proficient cell line. CellTiter Glo viability assay (Promega, Madison, WI) was used to measure cell viability in these cells after compound treatment. This assay includes the data from the Rev3 mutant cell line.
# Tox21 Assay Protocol Summary:
# 300 DT40 mutant cells in 5 uL/well were dispensed into white, solid-bottom 1536-well plates using a Multidrop Combi (ThermoFisher Scientific, Waltham, MA) dispenser. After the assay plates were incubated at 37 C/5% CO2 for approximately 0.5 hour, 23 nL of compounds dissolved in DMSO, positive controls or DMSO only was transferred into the assay plate by a pintool work station (Kalypsys, San Diego, CA). The assay plates were incubated at 37 C/5% CO2 for 40 hours. After 5 uL per well of CellTiter-Glo reagent was added into each well of the assay plates, the plates were incubated for 30 min at room temperature and the luminescence intensity of the plates was measured using a ViewLux (PerkinElmer, Shelton, CT) plate reader.
# Potency means the concentration at half of the fitted maximal effect.
row,Compound,Potency
1,CCOc1nc2cccc(C(=O)O)c2n1Cc1ccc(-c2ccccc2-c2nn[nH]n2)cc1,inactive
2,CCOC(=O)CC(=O)c1cc(F)c(Cl)nc1Cl,inactive
3,Cn1sccc1=O,3.06 µM (active)
4,O=C(c1ccccc1)c1ccc2n1CCC2C(=O)O (stereo not given),inactive
5,CCC(=O)OC(C)(C)C1CC=C(C)CC1 (stereo not given),48.6 µM (active)
6,CCCCCCCCCCCCCCCBr,inactive
7,CC(C)CCCCCCOC(=O)c1ccc(C(=O)OCCCCCCC(C)C)c(C(=O)OCCCCCCC(C)C)c1,inactive
8,CCCCCCCCCC(=O)OCC,inactive
9,N[C@H]1C(O)O[C@H](CO)[C@H](O)[C@@H]1O (stereo not given in full),inactive
10,CCN(CC)CCOc1ccc2c(c1)C(=O)c1cc(OCCN(CC)CC)ccc1-2,2.66 µM (active)
11,CC(=O)N(O)CCCCCNC(=O)CCC(=O)N(O)CCCCCNC(=O)CCC(=O)N(O)CCCCCN,inactive
12,Oc1ccc(C(O)CNCCCCCCNCC(O)c2ccc(O)c(O)c2)cc1O (stereo not given),29.8 µM (active)
13,O=[N+]([O-])c1cc[n+]([O-])cc1,inactive
14,Oc1ccc2c(c1)OCO2,54 µM (active)
15,CC(C)(C)c1cc(O)c(C(C)(C)C)cc1O,13.7 µM (active)
16,O=C(O)COC(=O)Cc1ccccc1Nc1c(Cl)cccc1Cl,inactive
17,CCCCOc1cc(C(=O)OCCN(CC)CC)ccc1N,2.54 µM (active)
18,C1CCC2OC2C1 (stereo not given),inactive
19,CCCCCCCC/C=C\CCCCCCCC(N)=O,inactive
20,Nc1ccc(C(=O)Nc2ccccc2N)cc1,0.422 µM (active)

row,Compound,Potency
1,C=CC(C)(CCC=C(C)C)OC(=O)c1ccccc1 (stereo not given),24.3 µM (active)
2,CN(C)CC/C=C1\c2ccccc2COc2ccccc21,26.6 µM (active)
3,O=S1(=O)c2cccc3cccc(c23)N1CCCN1CCN(c2ccc(F)cc2)CC1,23.7 µM (active)
4,Cc1occc1S,61.1 µM (active)
5,CC(C)(C)c1cc(CO)cc(C(C)(C)C)c1O,27.8 µM (active)
6,CCOC(=S)SSC(=S)OCC,inactive
7,NCCCOCCOCCOCCCN,10.9 µM (active)
8,CN1CCC(OC(c2ccccc2)c2ccccc2)CC1,12.7 µM (active)
9,CC1(C)[C@H]2CC[C@]1(C)[C@H](O)C2,inactive
10,OC(CCN1CCCCC1)(c1ccccc1)C1CCCCC1 (stereo not given),inactive
11,CC(=O)O[C@H]1C[C@@H]2CC[C@@H]3[C@H](CC[C@@]4(C)[C@H]3C[C@H]([N+]3(C)CCCCC3)[C@@H]4OC(C)=O)[C@@]2(C)C[C@@H]1N1CCCCC1,inactive
12,CC(=O)[C@@]1(O)CC[C@H]2[C@@H]3C[C@H](C)C4=CC(=O)CC[C@]4(C)[C@H]3CC[C@@]21C,11.9 µM (active)
13,CC(=O)/C(C)=C/C1C(C)=CCCC1(C)C (stereo not given),inactive
14,CCCCOC(O)CC (stereo not given),inactive
15,CCCCCCOC(=O)CCC,inactive
16,CC(C)(C)c1ccc(OCC2CO2)cc1 (stereo not given),inactive
17,O=C(O)C(c1ccc(Cl)cc1)c1ccc(Cl)cc1,inactive
18,NC(N)=N/N=C/c1c(Cl)cccc1Cl,23.7 µM (active)
19,Nc1nc(N)c(-c2ccccc2)s1,inactive
20,CCCCCCCCN(C)C,inactive
